Experimental data published in PubChem BioAssay (NCATS).
Records with an inconclusive call do not appear. The source made the active and inactive calls. The call rests on the fitted dose curve; in most records, active means well fitted curve in the direction sought with a large enough effect; inconclusive means small, poorly fitted or top-dose-only effect, or another doubt; inactive means no such curve, though single readings can be large; an effect the other way counts as inactive or inconclusive.

How the values were obtained:
[1] = Vero cells viability qHTS for Zika virus inhibitors (AID 1347167)
In short: (§1)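 To flag cytotoxic protease inhibitors, viability is measured by ATP-dependent luminescence (CellTiter Glo) after cells attached overnight receive compound for 24 to 48 hours in DMEM with 4% FBS.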

[2] = HepG2 cells viability qHTS for Zika virus inhibitors (AID 1347168)
In short: as §1

[3] = Tertiary RLuc qRT-PCR qHTS assay for Zika virus inhibitors (AID 1347169); further: top concentration of the series differs between compounds; nearly all actives have a fitted effect of over 55% in size
In short: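 Inhibition of ZIKV-RLuc replication in Vero cells, read as Renilla luminescence 1-1.5 hrs after live-cell substrate addition, following 48-72 hrs infection at MOI 1-2 in presence of compound.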

[4] = OV-KATE Cancer Cell Toxicity qHTS against the NCATS CANVASS Library (AID 1347345)
In short: (§2)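 Bortezomib titration and single-dose wells served as plate controls. Test compounds, 11 points, acted on 1000 cells/well for 72 h at 37 degrees C; CellTiter-Glo luminescence quantified remaining viable cells.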

[5] = HPAF-II Cancer Cell Toxicity qHTS against the NCATS CANVASS Library (AID 1347346); further: series mostly up to about 38 µM; nearly all actives have a fitted effect of over 55% in size
In short: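 Using 1000 HPAF-II cells per well, we titrated compounds over 11 concentrations for 72 h at 37 degrees C/5% CO2, with bortezomib as control. Cell survival was quantified by CellTiter-Glo luminescence.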

[6] = UWB1.289 Cancer Cell Toxicity qHTS against the NCATS CANVASS Library (AID 1347347); further: series mostly up to about 38 µM; nearly all actives have a fitted effect of over 60% in size
Source text: Natural products and their derivatives continue to be wellsprings of nascent therapeutic potential. However, many laboratories have limited resources for biological evaluation, leaving their previously isolated or synthesized compounds largely or completely untested. To address this issue, the Canvass library of natural products was assembled (https://tripod.nih.gov/canvass), in collaboration with academic and industry researchers, for quantitative high-throughput screening (qHTS) across a diverse set of cell-based and biochemical assays. The pure (>85% purity by liquid chromatography/mass spectrometry [LC/MS]) Canvass library of 346 natural products were submitted by 45 academic laboratories and companies around the world. […] The library was formatted into 1536-well plates and evaluated in 50 qHTS (in an 11-pnt concentration series) bioassays with broad scope of disease-relevant mechanisms. The resulting data set from 50 different assays was then systematically analyzed to identify overall trends and specific natural products with interesting biological activities. […]
Cancer Cell Toxicity protocol for cell lines COV-362, OV-KATE, OV-SAHO, UWB1.289, UWB1.289-WTBRCA1, HEK-293, HPAF-II, Panc-1005, SW1088, or U-118MG. […] Luminescence signal was acquired via the ViewLux plate reader (PerkinElmer) using a clear filter, 2 second exposure and 2x binning settings.

[7] = OV-SAHO Cancer Cell Toxicity qHTS against the NCATS CANVASS Library (AID 1347348); further: series mostly up to about 38 µM; nearly all actives have a fitted effect of over 55% in size
In short: as §2

[8] = Panc-1005 Cancer Cell Toxicity qHTS against the NCATS CANVASS Library (AID 1347349); further: series mostly up to about 38 µM; nearly all actives have a fitted effect of over 60% in size
In short: as §2

Measured: Potency

C[C@@]1(C(=O)O)CC[C@]2(C)CC[C@]3(C)C4=CC(=O)c5cc(O)c(O)cc5[C@]4(C)CC[C@@]3(C)[C@@H]2C1
inactive: [1] | [2] | [3]

CCCCCOc1cc2c(cc1-c1cc(/C=C/C(=O)O)ccc1O)C(C)(C)CCC2(C)C
inactive: [1] | [2]

O=C1C[C@@H]2OCC=C3CN4CC[C@]56c7ccccc7N1[C@H]5[C@H]2[C@H]3C[C@H]46
inactive: [4] | [5] | [6] | [7] | [8]

COc1ccc2[nH]cc(CCN)c2c1
inactive: [4] | [5] | [6] | [7] | [8]
